High-throughput results: PubChem, National Center for Advancing Translational Sciences (NCATS)
TDP1 cell CPT = DT40-hTDP1 cell growth loss with CPT; chicken DT40 Tdp1-/-;hTDP1 cells + 20 nM CPT, ATP luminescence, 48 h; Potency, µM (top dose mostly 46.2 µM), for the others: at the highest dose activity change, negative = growth inhibition, actives largely listed as inhibitors; actives 12% (n = 420,000); AID 686979; note: nearly all actives have a fitted effect of over 55% in size
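Chicken DT40 Tdp1-/- cells complemented with human TDP1, 400 cells/well, exposed to compounds plus 20 nM camptothecin for at least 48 h at 37 C; viability read as ATP content by CellTiter-Glo luminescence.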
DT40 TDP1 no CPT = qHTS for Inhibitors of human tyrosyl-DNA phosphodiesterase 1 (TDP1): qHTS in cells in absence of CPT | DT40 Tdp1-/- hTDP1 cells, no CPT, ATP luminescence, 48 h | Potency, µM (doses to about 46.2 µM), for the others: at the highest dose activity change, negative = growth inhibition, most hits filed as inhibitors | actives 15% (n = 420,000); note: nearly all actives have a fitted effect of over 55% in size
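A cellular qHTS used chicken DT40 cells lacking endogenous Tdp1 but carrying stably transfected human TDP1. Compounds were applied without camptothecin, and cell growth kinetics were judged by ATP-dependent luminescence after ≥48 hr.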
KAT2A inh = blocks human GCN5L2 histone acetyltransferase; Q92830; Potency, µM (top dose mostly 58.9 µM), for inactives: top-dose activity change, negative = inhibition, hits mostly inhibitors; GCN5L2 HAT assay, ThioGlo1 CoA-SH fluorescence; actives 0.21% (n = 390,000)
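Preincubate 20nM GCN5L2 with compound 15 min, RT → add 50uM ThioGlo1 + 75uM H3(1-25) + 70uM acetyl-CoA → read fluorescence 0 and 20 min. Primary qHTS; fluorescent artifacts likely.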
PLK1 PBD block = inhibitors of human PLK1 polo-box domain binding | P53350 | Plk1 PBD binding of FITC phosphopeptide, fluorescence polarization | Potency, µM, without a hit: max response, negative = inhibition, most hits filed as inhibitors | actives 2.8% (n = 360,000) | AID 720504; note: series mostly up to about 57 µM; nearly all actives have a fitted effect of over 65% in size
Target sequence (P53350 whole entry, looked up, the tested form may be a part): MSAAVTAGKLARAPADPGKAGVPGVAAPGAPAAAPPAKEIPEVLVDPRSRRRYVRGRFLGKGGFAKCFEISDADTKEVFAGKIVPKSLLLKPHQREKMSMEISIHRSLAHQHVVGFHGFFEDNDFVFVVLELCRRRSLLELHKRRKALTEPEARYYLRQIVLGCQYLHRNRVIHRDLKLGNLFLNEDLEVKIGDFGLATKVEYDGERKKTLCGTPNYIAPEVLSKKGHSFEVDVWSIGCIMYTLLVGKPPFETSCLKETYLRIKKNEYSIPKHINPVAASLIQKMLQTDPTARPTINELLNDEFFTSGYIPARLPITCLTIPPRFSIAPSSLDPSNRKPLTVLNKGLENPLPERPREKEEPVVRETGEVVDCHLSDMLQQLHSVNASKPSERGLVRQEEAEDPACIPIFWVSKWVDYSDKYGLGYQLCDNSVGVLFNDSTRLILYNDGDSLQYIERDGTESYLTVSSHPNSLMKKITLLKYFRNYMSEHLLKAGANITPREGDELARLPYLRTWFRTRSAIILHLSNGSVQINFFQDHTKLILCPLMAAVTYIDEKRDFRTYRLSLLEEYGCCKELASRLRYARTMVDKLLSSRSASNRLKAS
VDR inhibitor = inhibitors of human vitamin D receptor | P11473 | VDR-SRC2-3 peptide fluorescence polarization, 2 h | Potency, µM, without a hit: max response, negative = inhibition, hits mostly inhibitors | actives 0.93% (n = 400,000) | AID 504847
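Compounds are added to VDR with labelled SRC2-3 coactivator peptide and held 2 h at room temperature. Inhibition of the VDR–peptide interaction is then read as a change in fluorescence polarization.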
TDP1 inh = inhibitors of human tyrosyl-DNA phosphodiesterase TDP1; recombinant TDP1, AlphaScreen DNA substrate cleavage; Potency, µM (series often up to 130 µM), without a hit: at the top dose activity change, negative = inhibition, most hits filed as inhibitors; actives 0.28% (n = 350,000); AID 485290; note: nearly all actives have a fitted effect of over 40% in size
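Enzyme-compound mixtures sat 15 min at room temperature, followed by a 5 min reaction with 15 nM final substrate and 10 min with AlphaScreen beads. Recombinant human Tdp1 was used at 1 nM final.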
* = called active by the depositor; u = inconclusive; x = not tested or not shown; [ ] = another dose, or the depositor's remark. In the library only some 18% were active in any assay of this set; here they are far more common. Calls come from the whole dose curve; as a rule, active = well fitted curve in the direction sought with a large enough effect; inconclusive = small, poorly fitted or top-dose-only effect, or another doubt; inactive = no such curve, though single readings can be large; an effect the other way counts as inactive or inconclusive. % is set by controls: 0 for no effect and ±100 for the full control effect; potency is the fitted concentration of half-maximal effect.

SMILES	TDP1 cell CPT	DT40 TDP1 no CPT	KAT2A inh	PLK1 PBD block	VDR inhibitor	TDP1 inh
COc1nc2ccccc2nc1CCC(=O)O	0%	6%	-6%	30µM*	-6%	-5%
CC(C)c1ccc2c(c1)C(N1CCN(C)CC1)Cc1cccnc1S2 (stereo unspecified)	u	-93%	x	-11%	-4%	x
COCCN1C[C@@H](CO)O[C@@H](n2cnc3c(NCC(C)C)ncnc32)C1	-5%	-6%	x	-10%	x	x
CC(=O)N1N=C2c3ccccc3CCC2C1c1ccc(F)cc1 (stereo unspecified)	-27%	u	-5%	9%	2%	0%
CN1CCN(c2nc(-c3ccccc3O)nc3ccccc23)CC1	u	u	-7%	-5%	22%	x
CCOC(=O)c1c(SC)[nH]c2c(Cl)cccc2c1=O	5%	-12%	-24%	-2%	-28%	0%
CC(C)Cn1c(N)c(C(=O)NCC2CCCO2)c2nc3ccccc3nc21 (stereo unspecified)	u	26µM*	-15%	-13%	-10%	-11%
CN(CC(=O)Nc1ccc(Cl)c(C(F)(F)F)c1)C(=O)Cn1cc([N+](=O)[O-])ccc1=O	u	u	-17%	-8%	-13%	0%
COc1ccc(-n2cc(C(=O)NCc3ccccc3)c3ccccc3c2=O)cc1	-3%	u	-10%	x	3%	6%
COc1ccc(S(=O)(=O)N(CCc2ccccc2)CC(=O)Nc2cc(C)ccc2C)cc1	18µM*	21µM*	-2%	x	-1%	3%[2.28 µM]
O=C(NCCc1ccccn1)C1CC12CCN(C(=O)c1ccccc1Cl)CC2 (stereo unspecified)	3%	6%	x	x	x	x
O=C(NC[C@@H]1CCCO1)c1cccc2c1C(=O)c1ccc(Cl)cc1S2(=O)=O	-23%	-14%	-3%	-3%	12%	0%
Cc1cc(NS(=O)(=O)c2ccc(Nc3nc(-c4sc(N)nc4C)cs3)cc2)no1	-30%	1%	-7%	30µM*	u	-11%
COc1ccccc1NC(=O)c1c(C)cc(C)nc1SCC(=O)Nc1ccc(C)cc1	u	u	-17%	x	6%	1%
CCOc1ccccc1-n1nnnc1SCC(=O)N(C)C1CCS(=O)(=O)C1 (stereo unspecified)	-6%	-8%	x	-3%	x	x
Cc1onc(-c2ccccc2Cl)c1C(=O)N1CCc2ccccc21	u	u	-5%	-11%	-9%	1%
Cc1ccc(S(=O)(=O)N2C[C@H]3n4c(=O)ccc(=O)n4C[C@H](OC(=O)NCc4ccccc4)[C@@]3(O)C2)cc1	u	26µM*	x	-22%	x	x
Cc1ccc(CNc2nc(-c3ccco3)nn2C(=O)c2ccccc2[N+](=O)[O-])cc1	u	18µM*	-7%	x	15%	6%
Cc1cc(C)n(C(=O)CNC(=O)c2ccc(Cl)cc2Cl)n1	-2%	-21%	-6%	-7%	14%	1%
CCc1nc2ccccc2n1CCC(C)C	26µM*	16µM*	-4%	0%	3%	-6%
CCOC(=O)c1c(C)[nH]c(C(=O)CSc2nccc(C)n2)c1C	20%	-11%	-6%	1%	4%	3%
CC(C)N(Cc1ccccc1)S(=O)(=O)c1cccs1	-27%	26µM*	-9%	-1%	5%	x
CCCCc1c(O)n(-c2ccccc2)[nH]c1=O	x	x	-3%	x	-3%	0%
O=C(CN1C(=O)CC(c2ccccc2)=Nc2ccccc21)Nc1ccc(Br)cc1	u	21µM*	-8%	x	5%	7%
Cc1nc(N2CCCC2)c2c(C(=O)N3CCN(c4cc(Cl)ccc4C)CC3)c(C)oc2n1	u	18µM*	3%	x	-2%	x
SMILES	TDP1 cell CPT	DT40 TDP1 no CPT	KAT2A inh	PLK1 PBD block	VDR inhibitor	TDP1 inh
CC(=O)c1c(C)n(-c2ccc(Cl)cc2)c2ccc(O)cc12	u	-20%	-2%	1%	-5%	x
Cc1cc(C)c(CC(=O)c2ccccc2)c(C)c1	-28%	u	x	-19%	0%	x
C#CCOCCOCCOCCNc1nc(N2CCN(C(=O)CCCCCCCCCCNC(=O)Cn3cc(C[C@@H](C)O)nn3)CC2)nc(N2CCN(C(=O)CCCCCCCCCCNC(=O)[C@H](CCCCN)n3cc(C[C@@H](C)CC)nn3)CC2)n1	16µM*	21µM*	-13%	2%	32%	x
COc1cc(NC(=O)Cn2c(=O)n(CC3CCC(C(=O)NCCc4ccccc4)CC3)c(=O)c3ccccc32)cc(OC)c1 (stereo unspecified)	12µM*	u	2%	x	7%	2%
COc1ccc(C2CC(=O)N3CN(c4ccccc4F)CSC3=C2C#N)cc1OC (stereo unspecified)	-22%	-1%	22µM*	30µM*	32µM*	5%
Cc1ccc2ccccc2c1C(O)c1ncc(-c2ccccc2Cl)[nH]1 (stereo unspecified)	26µM*	u	x	0%	x	x
COc1ccccc1CNc1nc(-c2ccco2)nn1C(=O)c1ccccc1[N+](=O)[O-]	u	u	-14%	x	12%	4%
O=c1[nH]c(C2CCN(S(=O)(=O)c3ccccc3C(F)(F)F)CC2)nc2c1nnn2Cc1cccc(F)c1	u	u	-37%	-20%	5%	x
Cc1ccc(OCC(=O)N(c2ccccn2)C2CCCCC2)c(C)c1	u	u	-4%	-1%	-3%	4%
O=C1NC[C@@H](CCCCN2C[C@H](Cc3ccccc3)N(CCc3ccc(O)cc3)C(=O)C2=O)N(Cc2ccccc2)C1=O	-7%	4%	x	-9%	x	x
Cc1ccc2ccc3ccc(C)nc3c2n1	0.016µM*	0.15µM*	u	-9%	8%	x
Cc1nc(NC(=O)C23CC4CC(CC(C4)C2)C3)sc1Cc1ccc2c(c1)OCO2	u	21µM*	-7%	-5%	-3%	8%
Cc1ccc(NC(=O)[C@H](CSCc2ccccc2)N2Cc3ccccc3C2=O)cc1	-27%	u	-6%	x	-7%	2%
CC(C)c1ccc(NC(=O)NC2(C(=O)NCc3cccnc3)CCCCC2)cc1	-1%	-5%	-2%	0%	-17%	0%
COc1ccc(CCNC(=O)c2cc3c(=O)n4ccccc4nc3n(CCCN3CCOCC3)c2=N)cc1OC	-20%	3%	-6%	-1%	11%	1%
COc1ccc(CN2CCCC(C(=O)N3CCCC3)C2)c(OC)c1OC (stereo unspecified)	-30%	-7%	x	0%	x	x
CCN(CC)S(=O)(=O)c1cc(NC(=O)CSc2nccn2C)ccc1C	7%	-11%	-1%	-15%	0%	0%
CCSc1nc2ccccc2c(=O)n1CCc1ccc(OC)c(OC)c1	13µM*	12µM*	-9%	-4%	12%	x
